Results reported in patent publication US20030059769, “High affinity nucleic acid ligands to lectins” (published 2003).

Target: T1, L-selectin (LS-Rg) (Homo sapiens, UniProt P14151 P14151:39-332)
T1 sequence: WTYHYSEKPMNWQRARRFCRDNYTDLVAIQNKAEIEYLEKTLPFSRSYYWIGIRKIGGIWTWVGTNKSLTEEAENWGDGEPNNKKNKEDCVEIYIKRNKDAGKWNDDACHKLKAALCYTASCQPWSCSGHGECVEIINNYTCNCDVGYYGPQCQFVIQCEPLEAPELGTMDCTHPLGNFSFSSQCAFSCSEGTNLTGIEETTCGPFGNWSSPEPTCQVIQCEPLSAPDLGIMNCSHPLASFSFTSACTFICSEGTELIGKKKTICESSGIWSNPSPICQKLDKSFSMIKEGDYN
Test: filter; 26-nt hairpin truncate
Conditions: tags: human IgG2 Fc fusion, chain copies: dimer, label: 32P; ssDNA

GCGTTACAAGGTGCTAAACGTAACGT gave a binding signal of 100 fold weaker than LD227.
Work on CCAGTACAAGGTGCTAAACGTAATGG yielded a binding signal of 20 fold weaker than LD201.
